Source: PubChem BioAssay (The Scripps Research Institute Molecular Screening Center)
DAX1 inh-1 = blocks DAX1 repression of SF-1 activated StAR promoter; HEK293T StAR-luciferase reporter, SF-1/DAX-1 repression relief; inhibition, % at 6.8 µM; 370,000 tested, 1.1% active; AID 652010;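 active = inhibition above the mean over all tested compounds plus 3 SD, cut at about 3.6% in these data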;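 note: 0% = DAX-1 cells with DMSO and 100% = cells lacking DAX-1 with DMSO; higher inhibition means more luminescence from relief of DAX-1 repression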
DAX1 inh-2 = NR0B1 (DAX1) inhibition | HEK293 Gal4-DAX1 luciferase reporter, luminescence | P51843 | inhibition, % at 6.75 µM | 340,000 tested, 0.99% active;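 active = inhibition above the mean over all tested compounds plus 3 SD, cut at about 4.2% in these data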;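 note: 0% = DAX1-transfected cells with DMSO and 100% = empty-vector control cells with DMSO; inhibition shows as a rise in luminescence from relieved DAX1 repression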
hcDAF12 agonist = activators of H. contortus DAF-12 nuclear receptor | activation, % at 6.8 µM | 370,000 tested, 1.4% active | HEK293 hcDAF-12 lit1-tk-luc reporter, luminescence; 0% DMSO, 100% Δ7-dafachronic acid;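 active = activation above the mean of all tested compounds plus 3 SD, cut at about 5.5% in these data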;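 note: 100% = response to 3 µM Δ7-dafachronic acid high control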
ssDAF-12 act = activates DAF-12 receptor from parasite S. stercoralis; HEK293 ssDAF-12/GRIP1 lit1-tk-luc reporter, luminescence; % of 3 µM dafachronic acid response; activation, % at 6.8 µM; 370,000 tested, 1% active; AID 652126;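 active = activation above the mean over all tested compounds plus 3 SD, cut at about 0.9% in these data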;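 note: 0% = DMSO-only wells and 100% = 3 µM delta7-dafachronic acid wells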
hgDAF12 agonist = hgDAF-12 agonism, primary luciferase screen; HEK293 GAL4-hgDAF12 UAS-luciferase reporter, agonist luminescence; normalized to butyrate control; activation, % at 6.8 µM; 370,000 tested, 1.8% active; AID 687014;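 active = activation above a cutoff set at the mean of all screened compounds plus 3 SD, cut at about 10% in these data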;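 note: 0% = DMSO wells and 100% = sodium butyrate wells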
LXRb hcDAF ctr = counter-screen for hcDAF-12 agonists: agonists of human LXR-beta; 3,400 tested, under 10 active; activation, % at 6.8 µM; HEK293 Gal4-LXR tk-luc reporter, luminescence, 24 h; normalized: DMSO 0%, positive control 100%; shares compounds with hcDAF12 agonist;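 active = mean percent activation of the reporter above a cutoff set as the average over tested compounds plus their standard deviation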
Target sequence (P55055 whole entry, looked up, the tested form may be a part): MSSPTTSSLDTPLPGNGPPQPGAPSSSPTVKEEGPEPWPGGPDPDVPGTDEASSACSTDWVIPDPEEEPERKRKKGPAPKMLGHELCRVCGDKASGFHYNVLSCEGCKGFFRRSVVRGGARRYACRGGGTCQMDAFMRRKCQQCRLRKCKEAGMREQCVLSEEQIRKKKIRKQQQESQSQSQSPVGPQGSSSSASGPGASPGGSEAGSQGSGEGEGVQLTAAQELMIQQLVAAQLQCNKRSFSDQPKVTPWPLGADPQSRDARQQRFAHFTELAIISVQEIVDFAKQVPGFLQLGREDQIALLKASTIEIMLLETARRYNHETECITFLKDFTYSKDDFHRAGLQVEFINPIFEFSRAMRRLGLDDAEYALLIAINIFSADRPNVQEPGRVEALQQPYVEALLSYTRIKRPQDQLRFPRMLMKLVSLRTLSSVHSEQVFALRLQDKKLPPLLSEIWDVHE
hcDAF12 conf = hcDAF-12 agonism, confirmation assay; shares compounds with hcDAF12 agonist; HEK293 hcDAF-12 lit1-tk-luc reporter, luminescence; % of Δ7-dafachronic acid response; activation, % at 6.8 µM; 3,400 tested, 61% active; AID 743032;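 active = mean activation across triplicate tests above the threshold derived from the earlier primary screen, cut at about 5.5% in these data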;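 note: 0% = DMSO only wells and 100% = 3 µM Δ7-dafachronic acid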
The depositor's hits bear a star. In the library only some 4.1% were active in any assay of this set; here they are far more common.

Cc1ccoc1C(=O)Nc1ccc2ccccc2c1 was read as DAX1 inh-1 1, DAX1 inh-2 -2, hcDAF12 agonist 17*, ssDAF-12 act 0, hgDAF12 agonist 12*, LXRb hcDAF ctr 2 and hcDAF12 conf 14*.
Screening Cc1ccc(S(=O)(=O)NC(C(=O)OCC(=O)NC2CCS(=O)(=O)C2)C(C)C)cc1 (stereo unspecified) returned DAX1 inh-1 1, DAX1 inh-2 -1, hcDAF12 agonist 0, ssDAF-12 act -1 and hgDAF12 agonist -1.
`Clc1ccc2nc(-c3ccc4c(c3)OCO4)cn2c1` gave DAX1 inh-1 3.7*, DAX1 inh-2 -1, hcDAF12 agonist 7.5*, ssDAF-12 act -1, hgDAF12 agonist 5, LXRb hcDAF ctr 1 and hcDAF12 conf 7.1*.
Cc1cc(CN(C)C(=O)CCc2nnc(Cc3cccc(C(F)(F)F)c3)o2)on1 was read as DAX1 inh-1 1, DAX1 inh-2 3, hcDAF12 agonist 2, ssDAF-12 act 0 and hgDAF12 agonist 6.
Screening CNc1cc(-c2ccc(C(=O)OC)cc2)ncn1 returned DAX1 inh-1 2, hcDAF12 agonist 1, ssDAF-12 act 0 and hgDAF12 agonist 5.
`Cc1nc2sc(C(=O)Nc3ccccc3)c(N)c2c(C)c1[N+](=O)[O-]` gave DAX1 inh-1 4.0*, DAX1 inh-2 6.9*, hcDAF12 agonist 8.1*, ssDAF-12 act 1.6*, hgDAF12 agonist 10, LXRb hcDAF ctr 1 and hcDAF12 conf 9.4*.
For CN1CC[C@@H]2CN(S(=O)(=O)c3ccccc3)[C@H](c3ccccc3Br)C[C@@H]21 the results were DAX1 inh-1 0, hcDAF12 agonist -1, ssDAF-12 act 0 and hgDAF12 agonist -1.
`O=C(NC1=NCCS1)c1sc2cc(Cl)cc(Cl)c2c1Cl` gave DAX1 inh-1 0, DAX1 inh-2 1, hcDAF12 agonist -3, ssDAF-12 act 0 and hgDAF12 agonist 0.
Screening C=CCN1[C@H](C)COc2cccc(N3CCCC3)c2S1(=O)=O returned DAX1 inh-1 -1, hcDAF12 agonist 1, ssDAF-12 act -1 and hgDAF12 agonist -1.
For O=C(O)c1ccc(/C=C/c2nc3ccccc3c(=O)[nH]2)cc1 the results were DAX1 inh-1 0, DAX1 inh-2 2, hcDAF12 agonist 0, ssDAF-12 act -1 and hgDAF12 agonist 0.
O=C(C1CCN(c2ncnc3c2sc2cccc(F)c23)CC1)N1CCN(C(=O)C2CCCO2)CC1 (stereo unspecified) was read as DAX1 inh-1 -1, hcDAF12 agonist -1, ssDAF-12 act 0 and hgDAF12 agonist 2.
For COc1ccc(CC(=O)Nc2ccc(NC(=O)c3ccccc3F)cc2)cc1 the results were DAX1 inh-1 0, DAX1 inh-2 0, hcDAF12 agonist 9.8*, ssDAF-12 act -2, hgDAF12 agonist 1, LXRb hcDAF ctr 0 and hcDAF12 conf 0.
Screening Cc1cc(C(=O)N/N=C/c2c[nH]c3ccccc23)cs1 returned DAX1 inh-1 0, DAX1 inh-2 1, hcDAF12 agonist 4, ssDAF-12 act 1 and hgDAF12 agonist 8.
`CCOc1ccc(NC(=O)c2cc3ccccc3cc2OC)cc1` gave DAX1 inh-1 0, DAX1 inh-2 6.3*, hcDAF12 agonist 7.0*, ssDAF-12 act 0, hgDAF12 agonist 8, LXRb hcDAF ctr 1 and hcDAF12 conf 6.1*.
`O=C(NCc1cccc(Br)c1)C1CC(c2ccccc2C(F)(F)F)=NO1` (stereo unspecified) gave DAX1 inh-1 0, DAX1 inh-2 0, hcDAF12 agonist -4, ssDAF-12 act -2 and hgDAF12 agonist -1.
O=C(CCSc1nc2ccccc2o1)N1CCOCC1 was read as DAX1 inh-1 0, DAX1 inh-2 1, hcDAF12 agonist 7.1*, ssDAF-12 act 0, hgDAF12 agonist 1, LXRb hcDAF ctr 0 and hcDAF12 conf 3.
`C(=C\c1ccco1)/c1ccc2ccccc2n1` gave DAX1 inh-1 1, hcDAF12 agonist 7.3*, ssDAF-12 act 0, hgDAF12 agonist 2, LXRb hcDAF ctr 1 and hcDAF12 conf 13*.
For COc1ccc(/C(C)=N/Nc2nc3ccccc3nc2C)cc1OC the results were DAX1 inh-1 2, DAX1 inh-2 5.1*, hcDAF12 agonist 8.4*, ssDAF-12 act 0, hgDAF12 agonist 9, LXRb hcDAF ctr 0 and hcDAF12 conf 0.
For Cc1cc(-c2ccc3c(c2)COc2c4ccccc4nn2-3)on1 the results were DAX1 inh-1 4.5*, DAX1 inh-2 4.8*, hcDAF12 agonist 9.0*, ssDAF-12 act 0, hgDAF12 agonist 10, LXRb hcDAF ctr 2 and hcDAF12 conf 10*.
Screening O=C(C[n+]1ccc(C(=O)N/N=C/c2ccc(OCc3ccccc3)cc2)cc1)c1ccccc1 returned DAX1 inh-1 0, DAX1 inh-2 0, hcDAF12 agonist 7.5*, ssDAF-12 act 0, hgDAF12 agonist 5, LXRb hcDAF ctr 0 and hcDAF12 conf 2.
`CC(c1cc(F)ccc1O)c1c[nH]c2ccccc12` (stereo unspecified) gave DAX1 inh-1 0, hcDAF12 agonist 6.7*, ssDAF-12 act 0, hgDAF12 agonist 2, LXRb hcDAF ctr 0 and hcDAF12 conf 6.
For COc1ccc(-c2csc(Nc3ccc(Oc4ccccc4)cc3)n2)cc1 the results were DAX1 inh-1 -3, hcDAF12 agonist -2, ssDAF-12 act -2 and hgDAF12 agonist -2.
O=C(CSc1ccc2ccccc2n1)c1ccccc1 was read as DAX1 inh-1 1, DAX1 inh-2 1, hcDAF12 agonist 9.3*, ssDAF-12 act 1.4*, hgDAF12 agonist 10, LXRb hcDAF ctr 0 and hcDAF12 conf 8.2*.
`Cc1ccc(-c2nnc(N)o2)cc1` gave DAX1 inh-1 2, DAX1 inh-2 0, hcDAF12 agonist 1, ssDAF-12 act -1 and hgDAF12 agonist 2.
Cn1c(/C(C#N)=C(\O)c2ccc(Cl)s2)nc2ccccc21 was read as DAX1 inh-1 1, DAX1 inh-2 1, hcDAF12 agonist 8.0*, ssDAF-12 act 0, hgDAF12 agonist 3, LXRb hcDAF ctr 0 and hcDAF12 conf 8.3*.
For Cc1cccc(/C=C2\CCC(=C3SCCCS3)C2=O)c1 the results were DAX1 inh-1 2, DAX1 inh-2 -4, hcDAF12 agonist 7.5*, ssDAF-12 act -1, hgDAF12 agonist 9, LXRb hcDAF ctr 1 and hcDAF12 conf 7.6*.
